Assay results as given in the supplement of paper PMC11732987, “Enantioselective OTUD7B fragment discovery through chemoproteomics screening and high-throughput optimisation” (Communications Chemistry, 2025).

What was measured:
Assay in all cases: log2 ratio of Biotin-Ahx-Ub-VS probe labelling (fragment/DMSO); higher = less target engagement (more negative = stronger competition), active = hit call of the paper (q ≤ 0.05, log2 ratio ≤ -1)
Details in all cases: compound concentration: 200 uM; treatment time: 3 h
USP19 = target: T1, USP19 (UniProt O94966)
T1 sequence (whole entry): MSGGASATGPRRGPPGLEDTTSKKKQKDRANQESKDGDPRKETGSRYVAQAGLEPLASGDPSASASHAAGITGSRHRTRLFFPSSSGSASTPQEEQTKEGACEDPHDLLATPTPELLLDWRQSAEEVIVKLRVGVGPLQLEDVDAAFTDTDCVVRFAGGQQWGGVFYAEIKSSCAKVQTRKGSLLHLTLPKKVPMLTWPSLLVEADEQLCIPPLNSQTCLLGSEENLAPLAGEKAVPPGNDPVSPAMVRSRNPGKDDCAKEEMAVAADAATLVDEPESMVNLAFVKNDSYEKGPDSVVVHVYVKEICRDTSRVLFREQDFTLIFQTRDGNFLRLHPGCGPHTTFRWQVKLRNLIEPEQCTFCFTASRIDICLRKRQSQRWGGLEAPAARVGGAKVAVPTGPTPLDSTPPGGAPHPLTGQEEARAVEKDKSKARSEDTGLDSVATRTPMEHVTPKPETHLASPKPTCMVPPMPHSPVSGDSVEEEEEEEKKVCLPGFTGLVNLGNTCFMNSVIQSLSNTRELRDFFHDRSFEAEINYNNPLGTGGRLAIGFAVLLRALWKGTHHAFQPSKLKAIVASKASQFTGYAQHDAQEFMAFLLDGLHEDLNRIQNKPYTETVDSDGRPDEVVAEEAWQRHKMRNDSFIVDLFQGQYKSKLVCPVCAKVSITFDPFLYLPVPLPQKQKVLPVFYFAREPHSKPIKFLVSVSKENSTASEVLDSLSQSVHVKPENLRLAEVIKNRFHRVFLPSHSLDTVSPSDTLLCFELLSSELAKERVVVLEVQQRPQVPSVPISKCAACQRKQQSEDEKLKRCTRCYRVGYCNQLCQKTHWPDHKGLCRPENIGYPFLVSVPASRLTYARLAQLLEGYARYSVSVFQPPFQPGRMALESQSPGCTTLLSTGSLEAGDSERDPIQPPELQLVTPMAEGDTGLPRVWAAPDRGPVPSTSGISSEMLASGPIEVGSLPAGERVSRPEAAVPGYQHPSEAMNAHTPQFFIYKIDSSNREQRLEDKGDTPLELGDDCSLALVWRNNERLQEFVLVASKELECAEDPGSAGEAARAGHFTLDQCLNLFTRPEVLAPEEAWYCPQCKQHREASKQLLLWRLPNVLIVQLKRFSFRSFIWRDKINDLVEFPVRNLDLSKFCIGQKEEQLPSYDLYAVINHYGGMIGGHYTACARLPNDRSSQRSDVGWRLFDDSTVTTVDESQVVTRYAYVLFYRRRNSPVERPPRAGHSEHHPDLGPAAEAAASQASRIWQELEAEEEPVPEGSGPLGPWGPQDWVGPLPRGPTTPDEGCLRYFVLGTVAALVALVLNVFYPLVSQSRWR
How it was run: (§1)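 Each value is an average log2 ratio of fragment to vehicle, tested by unpaired t-test. The underlying Spectronaut label-free quantities were global-median-normalised, and only proteins with ≥2 unique peptides were included. Triplicate HEK293T lysate samples (495 µg) were exposed to fragment at 200 µM or vehicle for 3 h, then to Biotin-Ahx-Ub-VS at 0.5 µM final for 1 h, before NeutrAvidin enrichment of labelled DUBs, LysC and trypsin digestion, and diaPASEF LC-MS/MS.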

USP22 = target: T2, USP22 (UniProt Q9UPT9)
T2 sequence (whole entry): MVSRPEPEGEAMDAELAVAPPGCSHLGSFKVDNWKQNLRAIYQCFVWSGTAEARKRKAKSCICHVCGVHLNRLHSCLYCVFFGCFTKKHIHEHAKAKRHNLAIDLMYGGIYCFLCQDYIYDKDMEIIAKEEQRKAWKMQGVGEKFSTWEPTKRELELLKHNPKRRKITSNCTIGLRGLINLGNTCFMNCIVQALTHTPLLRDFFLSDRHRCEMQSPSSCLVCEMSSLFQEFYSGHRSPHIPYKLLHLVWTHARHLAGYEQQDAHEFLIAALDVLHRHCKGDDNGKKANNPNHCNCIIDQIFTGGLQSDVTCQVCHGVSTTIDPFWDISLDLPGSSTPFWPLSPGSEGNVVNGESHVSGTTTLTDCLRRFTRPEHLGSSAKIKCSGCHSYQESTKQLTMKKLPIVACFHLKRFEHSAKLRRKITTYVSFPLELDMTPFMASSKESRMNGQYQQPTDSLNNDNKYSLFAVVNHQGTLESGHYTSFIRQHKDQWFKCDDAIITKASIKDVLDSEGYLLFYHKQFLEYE
How it was run: as §1

USP24 = USP24 (UniProt Q9UPU5)
How it was run: as §1

USP25 = target: T3, USP25 (UniProt Q9UHP3)
T3 sequence (whole entry): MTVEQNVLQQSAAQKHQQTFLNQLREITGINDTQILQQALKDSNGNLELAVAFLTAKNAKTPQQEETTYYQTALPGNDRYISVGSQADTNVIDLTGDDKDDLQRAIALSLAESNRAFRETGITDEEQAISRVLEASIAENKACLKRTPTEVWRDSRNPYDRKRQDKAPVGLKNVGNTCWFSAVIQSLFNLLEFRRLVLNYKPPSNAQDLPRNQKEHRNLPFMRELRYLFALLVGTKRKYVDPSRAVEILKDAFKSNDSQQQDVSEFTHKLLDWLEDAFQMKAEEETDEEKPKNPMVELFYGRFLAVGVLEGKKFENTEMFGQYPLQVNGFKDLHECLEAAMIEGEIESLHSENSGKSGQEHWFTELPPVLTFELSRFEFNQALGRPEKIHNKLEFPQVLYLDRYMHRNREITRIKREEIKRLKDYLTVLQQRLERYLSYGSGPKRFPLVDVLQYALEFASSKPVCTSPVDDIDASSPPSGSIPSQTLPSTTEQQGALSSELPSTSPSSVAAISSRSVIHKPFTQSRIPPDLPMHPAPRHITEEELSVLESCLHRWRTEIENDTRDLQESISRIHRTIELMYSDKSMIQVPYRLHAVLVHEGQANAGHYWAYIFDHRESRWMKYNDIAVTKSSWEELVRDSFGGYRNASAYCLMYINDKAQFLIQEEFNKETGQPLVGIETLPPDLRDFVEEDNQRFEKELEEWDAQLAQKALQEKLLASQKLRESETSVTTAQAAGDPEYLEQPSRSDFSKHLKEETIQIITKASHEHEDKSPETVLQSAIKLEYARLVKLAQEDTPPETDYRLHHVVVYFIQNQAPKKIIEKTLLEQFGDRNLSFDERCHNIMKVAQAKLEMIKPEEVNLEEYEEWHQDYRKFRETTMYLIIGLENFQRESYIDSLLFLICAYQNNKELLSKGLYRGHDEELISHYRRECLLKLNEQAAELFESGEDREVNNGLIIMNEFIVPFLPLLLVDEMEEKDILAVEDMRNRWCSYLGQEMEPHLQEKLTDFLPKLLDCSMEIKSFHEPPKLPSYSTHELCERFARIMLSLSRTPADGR
How it was run: as §1

USP28 = target: T4, USP28 (UniProt Q96RU2)
T4 sequence (whole entry): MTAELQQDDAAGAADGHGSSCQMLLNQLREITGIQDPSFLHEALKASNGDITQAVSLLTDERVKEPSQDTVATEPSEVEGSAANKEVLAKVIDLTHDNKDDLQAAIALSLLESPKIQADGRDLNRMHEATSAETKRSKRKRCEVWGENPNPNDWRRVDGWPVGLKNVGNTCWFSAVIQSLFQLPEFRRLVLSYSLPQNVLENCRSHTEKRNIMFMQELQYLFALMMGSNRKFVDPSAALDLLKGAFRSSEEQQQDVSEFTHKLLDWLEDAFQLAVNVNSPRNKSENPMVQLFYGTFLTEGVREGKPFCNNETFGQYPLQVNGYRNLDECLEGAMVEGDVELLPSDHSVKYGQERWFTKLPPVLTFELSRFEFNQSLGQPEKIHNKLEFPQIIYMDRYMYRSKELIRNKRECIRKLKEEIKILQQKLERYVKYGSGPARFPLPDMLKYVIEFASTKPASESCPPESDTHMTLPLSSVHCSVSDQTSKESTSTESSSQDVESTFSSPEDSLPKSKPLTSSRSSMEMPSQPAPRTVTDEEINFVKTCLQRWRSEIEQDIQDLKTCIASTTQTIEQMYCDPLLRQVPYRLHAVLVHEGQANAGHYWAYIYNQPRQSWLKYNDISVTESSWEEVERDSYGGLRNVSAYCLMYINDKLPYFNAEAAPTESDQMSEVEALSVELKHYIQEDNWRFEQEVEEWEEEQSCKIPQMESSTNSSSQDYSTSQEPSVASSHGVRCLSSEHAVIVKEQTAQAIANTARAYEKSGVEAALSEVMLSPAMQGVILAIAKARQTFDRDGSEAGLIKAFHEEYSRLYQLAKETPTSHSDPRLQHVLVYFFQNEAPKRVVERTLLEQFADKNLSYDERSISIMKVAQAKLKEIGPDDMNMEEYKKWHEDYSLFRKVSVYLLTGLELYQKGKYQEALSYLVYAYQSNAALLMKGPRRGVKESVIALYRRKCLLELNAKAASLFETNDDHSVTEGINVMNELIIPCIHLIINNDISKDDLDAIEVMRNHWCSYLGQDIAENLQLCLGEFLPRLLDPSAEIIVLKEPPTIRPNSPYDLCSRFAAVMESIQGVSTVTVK
How it was run: as §1

Measured: log2 ratio of Biotin-Ahx-Ub-VS probe labelling

USP24, sequence (Q9UPU5 whole entry): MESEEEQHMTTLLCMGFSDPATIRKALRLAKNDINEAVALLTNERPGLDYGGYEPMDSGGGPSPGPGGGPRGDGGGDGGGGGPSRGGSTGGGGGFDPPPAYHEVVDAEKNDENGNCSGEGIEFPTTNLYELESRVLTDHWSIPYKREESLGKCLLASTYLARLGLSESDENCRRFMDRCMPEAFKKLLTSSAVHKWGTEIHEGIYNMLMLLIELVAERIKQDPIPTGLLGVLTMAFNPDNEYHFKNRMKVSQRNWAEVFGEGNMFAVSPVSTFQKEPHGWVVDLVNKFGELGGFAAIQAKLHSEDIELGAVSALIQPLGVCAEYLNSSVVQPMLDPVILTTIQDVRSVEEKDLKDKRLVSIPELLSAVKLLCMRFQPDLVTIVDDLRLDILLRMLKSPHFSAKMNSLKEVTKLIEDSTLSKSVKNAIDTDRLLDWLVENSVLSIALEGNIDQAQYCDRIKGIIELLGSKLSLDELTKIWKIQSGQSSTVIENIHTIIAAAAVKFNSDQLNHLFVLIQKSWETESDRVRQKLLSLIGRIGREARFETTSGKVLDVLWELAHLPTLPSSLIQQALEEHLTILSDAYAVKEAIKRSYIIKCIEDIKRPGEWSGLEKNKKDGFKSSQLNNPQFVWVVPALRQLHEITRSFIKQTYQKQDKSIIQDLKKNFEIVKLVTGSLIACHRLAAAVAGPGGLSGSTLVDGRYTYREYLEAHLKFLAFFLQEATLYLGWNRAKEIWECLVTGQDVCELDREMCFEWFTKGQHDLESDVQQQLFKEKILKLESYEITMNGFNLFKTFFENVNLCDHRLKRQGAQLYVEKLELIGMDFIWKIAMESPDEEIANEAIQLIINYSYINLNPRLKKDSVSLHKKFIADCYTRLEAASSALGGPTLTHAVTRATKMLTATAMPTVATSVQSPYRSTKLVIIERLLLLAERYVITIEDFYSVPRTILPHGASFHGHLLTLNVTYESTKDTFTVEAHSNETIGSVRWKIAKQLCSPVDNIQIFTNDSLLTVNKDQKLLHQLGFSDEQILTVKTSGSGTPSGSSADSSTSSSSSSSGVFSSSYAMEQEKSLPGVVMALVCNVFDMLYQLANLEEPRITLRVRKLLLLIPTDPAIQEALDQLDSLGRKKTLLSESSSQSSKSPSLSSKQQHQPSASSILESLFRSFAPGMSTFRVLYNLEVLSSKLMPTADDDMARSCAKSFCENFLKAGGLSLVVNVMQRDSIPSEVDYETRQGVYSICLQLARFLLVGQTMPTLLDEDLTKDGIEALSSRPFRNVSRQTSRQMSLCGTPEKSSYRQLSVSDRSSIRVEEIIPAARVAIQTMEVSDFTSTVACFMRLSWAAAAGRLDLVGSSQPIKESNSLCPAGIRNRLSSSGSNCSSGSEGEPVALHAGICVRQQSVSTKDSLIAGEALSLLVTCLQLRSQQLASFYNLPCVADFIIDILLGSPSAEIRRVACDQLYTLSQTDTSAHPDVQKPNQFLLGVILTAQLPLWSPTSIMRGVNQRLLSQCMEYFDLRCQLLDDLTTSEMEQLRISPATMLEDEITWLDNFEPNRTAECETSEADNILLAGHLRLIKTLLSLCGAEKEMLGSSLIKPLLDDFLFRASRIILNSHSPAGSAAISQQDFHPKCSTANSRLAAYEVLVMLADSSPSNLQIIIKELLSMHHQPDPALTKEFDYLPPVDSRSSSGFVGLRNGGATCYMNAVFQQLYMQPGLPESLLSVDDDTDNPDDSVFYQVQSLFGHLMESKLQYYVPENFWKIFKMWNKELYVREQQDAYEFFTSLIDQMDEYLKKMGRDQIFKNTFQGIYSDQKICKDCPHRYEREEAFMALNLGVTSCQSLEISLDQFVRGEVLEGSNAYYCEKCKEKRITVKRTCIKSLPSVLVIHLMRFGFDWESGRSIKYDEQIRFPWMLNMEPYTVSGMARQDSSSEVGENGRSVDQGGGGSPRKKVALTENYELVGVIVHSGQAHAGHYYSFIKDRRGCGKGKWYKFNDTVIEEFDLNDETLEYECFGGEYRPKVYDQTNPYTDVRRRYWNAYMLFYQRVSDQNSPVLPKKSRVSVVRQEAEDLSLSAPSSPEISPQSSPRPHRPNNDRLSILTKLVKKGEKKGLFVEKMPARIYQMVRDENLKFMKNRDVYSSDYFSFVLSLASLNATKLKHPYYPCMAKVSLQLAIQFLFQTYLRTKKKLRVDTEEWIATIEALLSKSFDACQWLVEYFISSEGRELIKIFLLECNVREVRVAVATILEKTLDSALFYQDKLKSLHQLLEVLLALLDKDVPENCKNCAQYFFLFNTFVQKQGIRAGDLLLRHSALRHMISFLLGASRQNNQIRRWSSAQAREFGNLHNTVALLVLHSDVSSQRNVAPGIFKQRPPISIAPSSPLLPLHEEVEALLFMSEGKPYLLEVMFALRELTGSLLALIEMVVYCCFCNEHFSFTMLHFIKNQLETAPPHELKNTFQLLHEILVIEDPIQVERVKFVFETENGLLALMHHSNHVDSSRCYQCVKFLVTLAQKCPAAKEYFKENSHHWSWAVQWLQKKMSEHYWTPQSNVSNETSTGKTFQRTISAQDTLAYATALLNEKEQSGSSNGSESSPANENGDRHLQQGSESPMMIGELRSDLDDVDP

Cl.O=C(CCl)N1CCC(Cc2nccs2)C1 (stereo not given)
inactive: USP19 -0.32 | USP22 0.0323 | USP24 -0.414 | USP25 -0.365 | USP28 -0.389
